Compounds with a hit are over-represented: about 3.7% of the library has one in this group of screens.
GLP-1R inv ag: acts as inverse agonist at human GLP-1 receptor | AID 624417 | Potency, µM (doses to about 38.3 µM), for inactives: top-dose activity change, negative = inhibition, hits mostly inhibitors | HEK293 GLP-1R CRE-luciferase, luminescence, 24 h; GLP-1R form is constitutively active | 410,000 tested, 1.6% active; note: % is set by controls: 0 for no effect and ±100 for the full control effect; nearly all actives have a fitted effect of over 55% in size
Target sequence (P43220 whole entry, looked up): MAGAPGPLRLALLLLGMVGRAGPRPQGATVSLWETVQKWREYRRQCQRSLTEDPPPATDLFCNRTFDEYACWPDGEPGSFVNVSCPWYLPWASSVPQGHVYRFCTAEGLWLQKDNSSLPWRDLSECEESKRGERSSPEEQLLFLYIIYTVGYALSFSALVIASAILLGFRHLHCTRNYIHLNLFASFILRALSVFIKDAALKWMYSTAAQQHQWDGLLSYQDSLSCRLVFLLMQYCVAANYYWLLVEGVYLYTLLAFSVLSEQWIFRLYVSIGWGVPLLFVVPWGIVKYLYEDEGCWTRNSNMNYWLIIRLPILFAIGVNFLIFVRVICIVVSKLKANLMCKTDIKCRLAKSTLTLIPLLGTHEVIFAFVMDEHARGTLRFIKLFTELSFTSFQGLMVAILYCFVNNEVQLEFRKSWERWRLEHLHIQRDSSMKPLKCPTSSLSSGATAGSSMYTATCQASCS
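Constitutively active GLP-1R drives a cAMP-responsive luciferase in stably transfected HEK293 cells; test compounds are added after overnight (12 h) attachment and left 24 hr, and signal loss in luminescence marks inhibition.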
S2 tox: viability counter-screen for ATXN expression inhibitors | S2 cells (HEK-293 line with an ATXN2-luciferase reporter) viability, CellTiter-Fluor protease fluorescence, 24 h | Potency, µM (top dose mostly 56.7 µM), most hits filed as cytotoxic | 400,000 tested, 0.49% active | AID 651635; note: nearly all actives have a fitted effect of over 40% in size
TGFb inhibitor: blocks TGF-b signaling; HepG2 CAGA-GFP TGF-b/SMAD3 reporter, GFP fluorescence, 18 h; TGF-beta stimulated, 500 pg/mL final; Potency, µM (titrated, usually from 46.1 µM), without a hit: top-dose activity, negative = inhibition, hits mostly inhibitors; 410,000 tested, 1.2% active; AID 588855; note: % is set by controls: 0 for no effect and ±100 for the full control effect; nearly all actives have a fitted effect of over 65% in size
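Read-out: total well GFP (ex488/em500-530) summed from mean per-cell fluorescence. Cells: HEPG2 CAGA-GFP, 1% FBS DMEM, 18 h at 37 degrees C with 500 pg/mL final TGF-beta. Unstimulated wells served as the full-inhibition control; stimulated DMSO wells = 0%.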
HepG2 viability: HepG2 cytotoxicity, counter-screen for TGF-b inhibitors | 410,000 tested, 0.76% active | Potency, µM (series often up to 46.1 µM), inactives show top-dose activity change, negative = cytotoxicity, actives largely listed as cytotoxic | HepG2 CAGA-GFP viability, ATP luminescence, 18 h
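HepG2 CAGA-GFP cells (1000/well, DMEM with 1% FBS) received compound, then TGF-beta at 500 pg/mL final, and were incubated 18 hours at 37 degrees C. Viability was read by CellTiter-Glo luminescence. Media-only wells were set as complete cell-killing and DMSO as no toxicity.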
ATXN2 expr inh: reduces ATXN2 reporter expression in HEK-293 cells. HEK-293 ATXN2-luciferase reporter, luminescence, 24 h. Potency, µM (doses to about 57 µM), without a hit: at the highest dose activity change, negative = inhibition, usual class: inhibitors. 360,000 tested, 0.72% active. AID 1745845; note: % is set by controls: 0 for no effect and ±100 for the full control effect; nearly all actives have a fitted effect of over 55% in size
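ATXN2-luciferase reporter cells (luciferase flanked by upstream and downstream ATXN2 gene portions) were treated 24 h at 37 °C with compounds at up to 57 uM. SteadyGlo luminescence gave expression; GF-AFC fluorescence gave viability.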
GLP1R ag: agonists of human GLP-1 receptor; P43220; HEK293 GLP-1R CRE-luciferase, luminescence, 4-6 h; cells express a hypersensitive GLP-1R form; Potency, µM (highest dose often 45.6 µM), inactives show top-dose activation, hits mostly activators; 380,000 tested, 0.007% active; AID 624172; note: % of control where 0% means no effect
The depositor's hits bear a star; i = inactive; u = inconclusive; x = not tested or not shown; [ ] = another dose, or the depositor's remark. Calls come from the whole dose curve; as a rule, active = well fitted curve in the direction sought with a large enough effect; inconclusive = small, poorly fitted or top-dose-only effect, or another doubt; inactive = no such curve, though single readings can be large; an effect the other way counts as inactive or inconclusive. Potency is the fitted concentration of half-maximal effect.

SMILES	GLP-1R inv ag	S2 tox	TGFb inhibitor	HepG2 viability	ATXN2 expr inh	GLP1R ag
CCOc1cc(/C=C2\SC(=N)N(c3nccs3)C2=O)ccc1OCCN1CCOCC1	-20%	u	0%	-24%	22µM*	19%
CCN1CCCC1CNC(=O)c1ccc2c(c1)NC(=O)/C(=C\c1ccccc1Cl)S2 (stereo not drawn)	u	i	u	-96%	x	6%
CCCCC(=O)NC(c1ccccc1)c1ccc2cccnc2c1O (stereo not drawn)	u	i	u	-30%	u	3%
COc1ccc(C2CC(c3ccccc3)=NN2c2ccc(C(N)=O)cc2)cc1 (stereo not drawn)	u	x	16µM*	-58%	-23%	-6%
O=[N+]([O-])c1ccc(Sc2nnnn2-c2ccccc2)nc1	u	u	16µM*	-94%	u	-5%
Oc1ccc(C[C@H]2CN([C@@H](Cc3cccc(O)c3)CN3CCC[C@@H]3CN3C(=S)NC[C@@H]3Cc3ccccc3)C(=S)N2CC2CCCCC2)cc1	u	13µM*	5µM*	-46%	16µM*	-6%
O=C(Cc1c(F)c(F)c(F)c(F)c1F)Nc1nc(-c2ccccc2)cs1	7.1µM*	i	u	-27%	30%	-2%
COc1cc2c3nnc(-c4ccccc4)c-3cn(Cc3ccc(F)cc3)c2cc1OC	56%	x	7%	22µM*	u	14%
CN(CC(=O)Nc1ccc(Cl)cc1)c1ccc(S(=O)(=O)N2CCCCC2)cc1[N+](=O)[O-]	10µM*	u	-16%	-8%	-24%	-1%
O=C(Nc1ccc(/C=C/c2nc3ccccc3o2)cc1)c1cccc(C(F)(F)F)c1	3.2µM*	i	-1%	-45%	-25%	-1%
O=C(C=Cc1cccc(S(=O)(=O)Nc2ccccc2)c1)NO	x	x	x	x	89%[116 µM]	x
CCN(CC)CC(=O)Nc1c(C)cccc1C(=O)OC	x	i	x	x	2%	x
CCc1ccccc1NC(=O)c1cc(S(=O)(=O)N(CC)c2ccccc2)ccc1F	11µM*	u	u	-6%	-28%	x
Cc1cc(C)c(S(=O)(=O)c2ccccc2C)c(SCC(C)C)n1	u	i	-28%	-1%	3%	1%
C=C1C=C(C(F)F)n2ncc(C(=O)NCc3ccccc3OC)c2N1	x	x	0%	-1%	x	x
Cc1cc(=O)n2c(C(=O)Nc3ccc(Br)cc3)c(C(=O)Nc3ccccc3)sc2n1	-5%	i	-12%	-4%	7%	x
COc1ccccc1-c1ccnc(-n2ncc(C(=O)NC(C)(C)CO)c2C2CC2)n1	x	i	x	x	x	x
Cc1nc2nc(SCC(=O)NCCCN3CCCC3)nn2c(C)c1Cc1ccccc1Cl	6.3µM*	i	9%	-2%	-7%	0%
Cc1[nH]nc2nc(SCC(=O)NCCC3=CCCCC3)n(-c3ccc(Br)cc3)c(=N)c12	u	u	16µM*	-137%	x	5%
C[C@]12C=CC(=O)C=C1CC[C@@H]1[C@@H]2[C@@H](O)C[C@@]2(C)[C@@H]1CC[C@]2(O)C(=O)CO	x	x	x	x	-4%	x
COc1ccccc1CN1CCCC(n2cc(C(=O)N3CCCCC3)nn2)C1 (stereo not drawn)	x	i	x	x	x	x
CCc1cc(C(=O)NNC(=O)CCl)sc1C	-29%	28µM*	1%	-31%	x	8%
CCOc1ccc(CNC(=O)c2ccc3c(c2)sc2nc(-c4ccc(OC)cc4)cn23)cc1	19%	x	-11%	2%	x	x
CCc1nc(N2CCN(C(=S)NCCCOC)CC2)c2c3c(sc2n1)CCCC3	11µM*	u	u	-34%	u	-1%
CCN(CC)C(=O)C1CCCN(c2ncnc3c2cnn3-c2cccc(C)c2)C1 (stereo not drawn)	u	i	-6%	-18%	-28%	0%
SMILES	GLP-1R inv ag	S2 tox	TGFb inhibitor	HepG2 viability	ATXN2 expr inh	GLP1R ag
COc1ccc(NC(=O)Cn2c(=O)n(Cc3ccco3)c(=O)c3oc4ccccc4c32)cc1Cl	1%	x	u	-10%	x	x
C[C@@H]1CC=C[C@H]2[C@H]1C(=O)N(Cc1ccccc1)[C@H]2c1ccc(C(F)(F)F)cc1	u	i	22µM*	-22%	-17%	-1%
CSc1nc2cc(Oc3cccc(Cl)c3Cl)c(Cl)cc2[nH]1	11µM*	u	u	-38%	-32%	5%
c1ccc2c(c1)CCc1ccccc1N2	x	i	x	x	-3%	x
O=C1ON=C(c2ccccc2)/C1=C/c1ccc(OS(=O)(=O)c2ccccc2)cc1	16%	i	-7%	-4%	17%	-1%
CCC[N+](C)(C)c1ccc(/C=C/c2ccncc2)cc1	x	x	44%	-33%	x	x
Cc1c(C(=O)N/N=C/c2cccnc2)sc(N)c1C#N	16%	i	10µM*	6.3µM*	2%	9%
CCOc1ccc(CNC(=O)c2ccc(-c3nc(CSc4ccc(C)cc4)c(C)o3)cc2)cc1	17%	i	-13%	-3%	16%	x
CCc1ccc(NC(=O)Nc2ccccc2OCc2cc(=O)n3ccccc3n2)cc1	-3%	x	-1%	0%	x	x
Cc1ccc(-c2nn3c(=O)cc(CN4CCN(C(=O)c5ccc(C(C)(C)C)cc5)CC4)nc3s2)cc1	11%	i	-4%	4%	7%	x
O=C(NC(NC(=S)Nc1cc(Cl)ccc1Cl)C(Cl)(Cl)Cl)c1ccco1 (stereo not drawn)	u	i	16µM*	-29%	u	-5%
Cc1nc(N2CCC(C)CC2)c2nnn(Cc3ccccc3)c2n1	10µM*	i	-15%	-23%	12%	21%
CC(C)c1cc(C(=O)N2Cc3ccc(CN4CCN(C)CC4)cc3C2)c(O)cc1O	x	x	x	x	0.22µM*	x
Cc1cc(C)c2c(=O)n3c(nc2c1)C(Cc1ccc(O)cc1)NC(=O)c1cccnc1-3 (stereo not drawn)	2%	u	u	-32%	-20%	-5%
CC1(C)Cc2c(c(N3CCOCC3)nc3snc(N)c23)CO1	4µM*	u	10µM*	-47%	-16%	-22%
CC1=C(C(=O)N(C(C)C)C(C)C)CC(CC(=O)NCCCCc2ccccc2)C(=O)N1Cc1ccccc1 (stereo not drawn)	u	u	u	-34%	0%	-4%
Cc1ccccc1NS(=O)(=O)c1ccc2[nH]cc(C(=O)NCCc3ccccc3)c(=O)c2c1	u	x	20µM*	-42%	x	x
CCOC(=O)NC1CCc2cc(OC)c(OC)c(OC)c2-c2ccc(SC)c(=O)cc21 (stereo not drawn)	-31%	u	0%	12%	-3%	25%
CCOC(=O)c1cnc(-n2nc(C)cc2C)nc1NC	u	i	u	1%	7%	10%
